# Screening data: PubChem BioAssay, National Center for Advancing Translational Sciences (NCATS)
# D1 agonist: human D1 receptor agonism. P21728. HEK293 T-REx D1 cells, calcium flux, agonist mode. activation, % at 2 µM. 360,000 compounds, 1% hits. AID 504660; further: 0% is about no effect
#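 Inducible HEK293 T-REx D1 cells, force-coupled to calcium signalling, were plated at 4000 cells/well with tetracycline and held overnight at 30 C. After no-wash calcium dye loading, compound-evoked calcium rise over 180 s flagged agonists.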
# D1 antagonist: blocks dopamine activation of the human D1 receptor | 360,000 compounds, 3.2% hits | activity change, negative = inhibition, % at 10 µM | P21728 | HEK293 TREx D1 cells, calcium flux, dopamine EC80; active compounds read low; in the data active means activity change below about -30%; further: on the % scale 0 is the no-effect control and ±100 the full control effect
#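 Inducible Hek293 Trex D1 cells (tetracycline, overnight, 30 C). Calcium dye 30–90 min RT. Antagonist mode: EC80 dopamine added after 180 s compound read.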
# D1 PAM: human D1 dopamine receptor positive modulation; P21728; HEK293 TREx D1 cells, calcium flux, dopamine EC20 potentiation; potentiation, % at 10 µM; 360,000 compounds, 0.036% hits; AID 504651; in the data active means potentiation above about 30%; further: 0% is about no effect
# TRHR PAM: allosteric enhancers of human TRH receptor; enhancement, % at 2 µM; 360,000 compounds, 0.66% hits; P34981; TRHR cells, fluo-8 calcium fluorescence, EC20 TRH enhancement; in the data active means enhancement above about 30%; further: 0% is about no effect
# Target sequence (P34981 whole entry, looked up): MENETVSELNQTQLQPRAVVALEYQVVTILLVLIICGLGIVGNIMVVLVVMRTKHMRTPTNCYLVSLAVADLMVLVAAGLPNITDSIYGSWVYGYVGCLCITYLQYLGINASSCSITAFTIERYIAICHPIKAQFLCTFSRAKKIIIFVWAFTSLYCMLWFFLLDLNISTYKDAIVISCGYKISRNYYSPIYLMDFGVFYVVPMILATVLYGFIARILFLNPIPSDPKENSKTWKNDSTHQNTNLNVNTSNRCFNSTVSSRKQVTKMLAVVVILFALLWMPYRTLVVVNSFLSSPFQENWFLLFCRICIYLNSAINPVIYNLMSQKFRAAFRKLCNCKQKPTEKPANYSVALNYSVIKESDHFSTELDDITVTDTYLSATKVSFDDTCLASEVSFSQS
#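 TRHR-expressing cells loaded with fluo-8 calcium dye were read kinetically (ex 480/em 530) during compound addition, then stimulated with an EC20 of TRH (10 nM final). Enhancement of the Gq-mediated intracellular calcium response was scored.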
# TRHR ag: agonists of human TRH receptor; activation, % at 2 µM; P34981; TRHR cells, calcium flux fluo-8, FDSS agonist mode; 360,000 compounds, 0.18% hits; further: 0% is about no effect
#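 In this calcium-flux screen, cells bearing human TRHR are dye-loaded with fluo-8, baselined for 10 cycles, then exposed to library compounds; positive kinetic calcium responses during the agonist phase mark hits, with TRH as control.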
# Active calls of the source: *; . = no result shown. Most compounds without a hit are left out; they make up all but 4.6% or so of the library. Unless noted, no stated cut-off is given here; in the data, active means activation above about 30%; inactive means the rest.
SMILES,D1 agonist,D1 antagonist,D1 PAM,TRHR PAM,TRHR ag
CCCNC(=O)CCC(=O)N1Cc2cccc(OC)c2Oc2ncccc21,2,-4,-3,-8,9
CCOC(=O)c1cnc2c(OC)cccc2c1Nc1cccc(O)c1,2,-9,2,2,-1
O=S(=O)(c1ccccc1)N1CCSC1c1ccco1 (stereo not given),2,-44*,-5,34*,0
S=C(NCCCN1CCOCC1)N1CCN(c2ccccc2)CC1,5,-4,11,-1,1
CC(Oc1ccccc1F)C(=O)N1CCC(c2nc3ccccc3o2)CC1 (stereo not given),3,-3,0,-1,1
COCCCNC(=O)CCc1c(C)nc2cc(-c3ccc(Cl)cc3)nn2c1C,7,-54*,-5,10,-1
COc1ccc(C)cc1NC(=O)CSc1nc(=O)[nH]c2c1CCCC2,31*,.,-2,4,0
Cc1cc(C)c(S(=O)(=O)NCC(c2cccs2)S(=O)(=O)c2ccccc2)c(C)c1 (stereo not given),22,.,-4,2,0
COC(=O)c1cc2occc2n1CC(=O)Nc1ccc(C(C)C)cc1,-1,-6,-3,-3,0
O=c1c2oc3ccccc3c2n(Cc2cccc(F)c2)c(=O)n1Cc1ccco1,3,1,5,15,0
CC1CCCCN1C(=O)c1ccc(OC2CCN(S(=O)(=O)N(C)C)CC2)cc1 (stereo not given),11,-24,0,-3,1
Cc1cccc(N2C(=O)CSC23CCCCC3)c1,2,-34*,-8,1,0
CCOC(=O)c1sc(NC(=O)CSc2n[nH]c(-c3ccccc3)n2)c(C#N)c1C,26,-36*,-2,-6,0
COCCNC(=S)N1CCN(c2nc(-c3ccccc3)cs2)CC1,8,-15,-5,3,-1
O=C(Nc1nc2c(s1)CN(Cc1ccccc1)CC2)c1cccc(S(=O)(=O)N2CCc3ccccc32)c1,73*,-3,-10,-5,46*
CCC1CN(C(=O)Nc2cc(OC)cc(OC)c2)c2ccccc2S1 (stereo not given),1,-3,1,2,0
O=C(Cc1ccc(S(=O)(=O)N2CCOCC2)s1)Nc1cc(C(F)(F)F)ccc1N1CCCC1,29,0,5,-10,-1
NC(=O)NC(Cc1ccccc1)c1ccccc1 (stereo not given),2,2,-10,5,0
Cc1ccc(C(=O)N/C(=C\c2cccc([N+](=O)[O-])c2)C(=O)OCN2C(=O)c3ccccc3C2=O)cc1,5,-48*,0,-1,-2
COc1ccc(NC(=O)CCc2c(C)nc3c(-c4ccc(F)cc4)c(C)nn3c2C)c(OC)c1,0,-6,-5,16,0
COc1ccc(CC(=O)N2CCc3c([nH]c4ccccc34)C2c2ccc(SC)cc2)cc1 (stereo not given),1,-40*,-1,0,0
O=S(=O)(NCCc1c[nH]c2ccccc12)c1ccccc1,20,-36*,-6,-5,0
O=C(NCCc1ccc(Cl)cc1)c1cc(-c2ccccc2)n[nH]1,1,-31*,2,20,-1
c1ccc(Oc2ccc(-c3ccnc4nc(N5CCOCC5)nn34)cc2)cc1,6,13,-3,33*,-2
Cc1ccccc1Cn1nc(C)c(NC(=O)c2cc3n(n2)C(C(F)F)CC(C(F)F)N3)c1C (stereo not given),-1,-51*,-2,6,0
SMILES,D1 agonist,D1 antagonist,D1 PAM,TRHR PAM,TRHR ag
COc1cccc2cc(C(=O)NCc3ccccn3)c(=O)oc12,0,-49*,-3,-7,0
CCn1c(C(Cc2ccccc2)NC(=O)COC)nc2ccccc21 (stereo not given),-3,-30*,-8,-7,0
O=C(NC1CC2CCCC(C1)N2C(=O)Nc1cccc(F)c1)C1CC1 (stereo not given),1,-7,1,2,0
COC(=O)/C=C1\N/C(=N\c2nc(C)cc(C)n2)N(c2ccccc2)C1=O,0,-52*,-3,0,1
CC(C)NC(=O)CNc1ccc(C(F)(F)F)cc1[N+](=O)[O-],2,-30*,-14,0,0
O=C(Nc1ccc(Cl)cc1Cl)c1cc(S(=O)(=O)N2CCC3(CC2)OCCO3)ccc1F,2,-41*,-3,-3,0
O=C(NC(CC(=O)N1CCCC(C(F)(F)F)C1)c1ccccc1)c1ccccc1Cl (stereo not given),1,-3,-6,33*,2
COc1ccc(OCCOCCOc2ccc(C)cc2[N+](=O)[O-])cc1,8,-7,2,-1,0
CCc1ccc(NCc2cc3cc4c(cc3n(CC(=O)Nc3ccc(C)cc3)c2=O)OCO4)cc1,49*,2,-2,-6,-1
CC(C)CCCN1CCN=C1N(C)C,2,-9,2,6,1
COc1cc(CCC(C)NCc2ccccc2)ccc1O (stereo not given),5,-1,-3,1,1
O=c1[nH]c(Cc2ccc(F)cc2)nc2scc(-c3ccc(F)cc3)c12,5,-8,-5,2,0
Cc1cc([N+](=O)[O-])ccc1NC(c1nnc(-c2ccccc2)o1)c1ccccc1F (stereo not given),6,1,0,-5,0
CC(C)(C)NC(=O)c1cc(-c2ccccc2)n[nH]1,4,-32*,-7,-8,-1
Cc1oc2c(cc(NS(=O)(=O)c3ccc(F)cc3)c3ccccc32)c1C(=O)OCc1ccccc1,2,6,-1,-3,0
O=c1c2ccccc2nc(-c2ccco2)n1CCc1ccc(O)cc1,3,-41*,-7,-4,0
c1cncc(-c2nc(NCCCn3ccnc3)c3ccccc3n2)c1,0,-38*,1,-6,0
CC(C)N1C(=O)C(O)(C2COC(C)(C)CC2=O)c2ccccc21 (stereo not given),1,4,5,33*,0
COc1cccc(C(c2sc3nc(-c4ccco4)nn3c2O)N2CCC(O)CC2)c1 (stereo not given),3,.,-2,4,0
CN(C)c1ccc(/C=C(\C#N)c2ccccc2)cc1,1,-4,-4,0,0
COc1ccc(OC)c(CN2CCC(CNC(=O)Nc3cccc(Cl)c3)CC2)c1,26,-8,-3,3,-1
COc1ccc(NC(=O)C2CCN(S(=O)(=O)c3ccc4c(c3)CCCC(=O)N4)CC2)cc1Cl,1,-3,0,14,0
COC(=O)c1ccc(OCC2c3cc(OC)c(OC)cc3CCN2C(=O)C(C)C)cc1 (stereo not given),-1,4,0,8,0
O=C(O)[C@H]1CCCC[C@H]1C(=O)NCCNC(=O)[C@@H]1CCCC[C@@H]1C(=O)O,2,12,3,3,1
CC(C)Oc1cccc(C(=O)NC(=S)NCc2cccnc2)c1,0,-6,-3,40*,-2
